We go through 27 molecules from PubChem BioAssay (NCATS).

Records with an inconclusive call do not appear. A number with no mark means an inactive call. Calls of active or inactive are those of the source. Calls follow the shape of the dose curve; as a rule, active = well fitted cell-killing curve with a large enough effect; inconclusive = small, poorly fitted or top-dose-only effect, or effect the other way; inactive = no such curve, though single readings can be large or run the other way.

Assay [1] is described as follows: Viability qHTS for spleen associated tyrosine kinase inhibitor (SYKi) naive MV4-11 cells (AID 1963823). Also: nearly all actives have a fitted effect of over 40% in size. In a few lines: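 CellTiter-Glo luminescence, 10 min room-temperature incubation, gave viability. Cells: naive MV4-11 (500/well), treated 72 hr at 37 C, 5% CO2.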
A general note: Quantitative high-throughput screening tests each substance at several concentrations.

The nature of assay [2]: Viability qHTS for spleen associated tyrosine kinase inhibitor (SYKi) drug resistant MV4-11 cells (AID 1963824). Also: nearly all actives have a fitted effect of over 35% in size. In a few lines:
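CellTiter-Glo luminescence, read 10 min after reagent addition, reports viability after a 72 hr compound exposure. Cells are an MV4-11 line made resistant to SYK inhibition, seeded at 500 per well onto compound-containing plates.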
Potency is read from the fitted curve at half-maximal effect.

For `CN(CC1COCCO1)S(=O)(=O)Nc1ccc2ccc3ncc(-c4cnn(C)c4)cc3c(=O)c2c1` (centres undefined), the Potency in assay [1] is 0.164 µM (active); in assay [2], 0.651 µM (active).
Take `C=C(C)C1CC2(CO)C(=CC1=O)CCC(O)C2C` (centres undefined): the Potency result in assay [1] and in assay [2] was “inactive” in each case.
For `C[C@@H]1CC[C@]2(C(=O)O[C@@H]3O[C@H](CO[C@@H]4O[C@H](CO)[C@@H](O)[C@H](O)[C@H]4O)[C@@H](O)[C@H](O)[C@H]3O)CC[C@]3(C)C(=CCC4[C@@]5(C)CC[C@H](O)[C@](C)(C(=O)O)C5CC[C@]43C)[C@@H]2[C@]1(C)O` (some centres undefined), the viability (% of control) in assay [1] was 70.3% [at 9.25 µM]. In assay [2], the viability, % of control is 98.7% [at 9.25 µM].
With `COc1cc(CO)ccc1O[C@@H]1O[C@H](CO)[C@@H](O)[C@H](O)[C@H]1O`, the Potency entry in assay [1] and in assay [2] was “inactive” throughout.
On to `Cc1cc(-c2ncc(-c3cccnc3)cc2/C=C/c2ccccc2)cnc1-c1cccnc1`, for which the Potency entry in assay [1] and in assay [2] was “inactive” in each case.
As for `CNc1cccc(CCOc2ccc3c(c2)CN(CC(F)(F)F)C(=O)[C@H](CC(=O)O)C3)n1`, the Potency result in assay [1] and in assay [2] was “inactive” in each case.
For `N#C/C(=C1\Nc2ccccc2S1)c1ccnc(NCCc2cccnc2)n1`, the Potency in assay [1] and in assay [2] was 2.31 µM (active) each time.
Consider `CC12CCC3c4ccc(O)cc4CCC3C1CC(OC1OC(C(=O)O)C(O)C(O)C1O)C2O` (centres undefined), for which the Potency entry in assay [1] and in assay [2] was “inactive” in each case.
Regarding `CC1(C)OC(=O)CC(O)C2(C)C1CC(=O)C1(C)C2C(O)CC2(C)C(c3ccoc3)OC(=O)C3OC321` (centres undefined), the Potency entry in assay [1] and in assay [2] was “inactive” in each case.
In the case of `CC1=C(C(=O)O)/C(=C/CO[C@@H]2O[C@H](COC(=O)/C=C/c3ccc(O)cc3)[C@@H](O)[C@H](O)[C@H]2O)C(O)C1` (some centres undefined), the Potency entry in assay [1] and in assay [2] was “inactive” throughout.
As to `COC(=O)C1=COC(O[C@@H]2O[C@H](CO)[C@@H](O)[C@H](O)[C@H]2O)[C@@H]2[C@@](C)(O)[C@@H](OC(=O)/C=C/c3ccccc3)C[C@]12O` (some centres undefined), the Potency entry in assay [1] and in assay [2] was “inactive” throughout.
With `CC1(C)C(=O)CCC2(C)C1C(O)C=C1COC(=O)C12O` (centres undefined), the Potency result in assay [1] and in assay [2] was “inactive” throughout.
As for `C[C@@H]1C(=O)O[C@H]2[C@@H](O)C34[C@H]5C[C@@H](C(C)(C)C)C36[C@@H](OC(=O)[C@@H]6O)O[C@@]4(C(=O)O5)[C@@]12O` (some centres undefined), the Potency result in assay [1] and in assay [2] was “inactive” throughout.
For `CCCCNc1ncc2c(-c3ccc(S(=O)(=O)N4CCOCC4)cc3)nn(C3CCC(O)CC3)c2n1` (centres undefined), the Potency in assay [1] is 0.0184 µM (active); in assay [2], 0.0291 µM (active).
Turning to `Cc1cc(-c2ccc(/C=C3\SC(=Nc4ccc(Cl)c(C(=O)O)c4)NC3=O)o2)c([N+](=O)[O-])cc1C`, the Potency entry in assay [1] and in assay [2] was “inactive” each time.
In the case of `CC(C)CC1NC(=O)C(C)NC(=O)C(CC(C)C)OC(=O)CCCNC1=O` (centres undefined), the Potency result in assay [1] and in assay [2] was “inactive” in each case.
As for `CC1=CC(=O)CC(C)(C)[C@@]1(O)/C=C/C(C)O[C@@H]1O[C@H](CO)[C@@H](O)[C@H](O)[C@H]1O` (some centres undefined), the Potency result in assay [1] and in assay [2] was “inactive” in each case.
As for `CC1CCC2(OC1)OC1CC3C4CC=C5CC(O)CC(O[C@@H]6OC[C@@H](O)[C@H](O)[C@H]6O)C5(C)C4CCC3(C)C1(O)C2C` (some centres undefined), the Potency entry in assay [1] and in assay [2] was “inactive” each time.
As for `CC(C)[C@@H](C)/C=C/[C@@H](C)[C@H]1CC[C@H]2C3=CC=C4C[C@@H](O)CC[C@]4(C)C3=CC[C@]12C`, the Potency in assay [1] was 16.4 µM (active); in assay [2], 11.6 µM (active).
`CC1(C)CC[C@]2(C(=O)O[C@@H]3O[C@H](CO)[C@@H](O)[C@H](O)[C@H]3O)CC[C@]3(C)C(=CCC4[C@@]5(C)CC[C@H](O[C@H]6O[C@H](CO)[C@@H](O)[C@H](O[C@@H]7O[C@H](CO)[C@@H](O)[C@H](O)[C@H]7O)[C@H]6O)C(C)(C)C5CC[C@]43C)[C@@H]2C1` (some centres undefined): the viability (% of control) in assay [1] is 84% [at 9.25 µM]. Further, the viability, % of control in assay [2] is 95.6% [at 9.25 µM].
Turning to `C=C1C2(C)CC3C4(C)OC(C5OC56C4=CC(=O)OC6(C)C)C3(C)C13C(=O)OC(C)C3(O)C2=O` (centres undefined), the Potency entry in assay [1] and in assay [2] was “inactive” each time.
On to `COc1cc(-c2ncn(/C=C\C(=O)OC(C)C)n2)cc(C(F)(F)F)c1`, for which the Potency in assay [1] was 0.103 µM (active); in assay [2], 0.164 µM (active).
In the case of `CC(=O)OC[C@@]12[C@H](O)C[C@]3(C)C(=CCC4[C@@]5(C)CC[C@H](O[C@@H]6O[C@H](C(=O)O)[C@@H](O[C@@H]7O[C@H](CO)[C@@H](O)[C@H](O)[C@H]7O)[C@H](O)[C@H]6O[C@@H]6O[C@H](CO)[C@@H](O)[C@H](O)[C@H]6O)[C@](C)(CO)C5CC[C@]43C)[C@@H]1CC(C)(C)[C@@H](OC(C)=O)[C@@H]2O` (some centres undefined), in assay [1], the viability (% of control) was 96.3% [at 9.25 µM]. The viability, % of control in assay [2] is 95.8% [at 9.25 µM].
For `C[C@@H]1CC[C@H]2C(C)(C)[C@H](O)[C@H](O)C[C@]2(C)[C@@]12Cc1c(O)cc3c(c1O2)CNC3=O`, the Potency result in assay [1] and in assay [2] was “inactive” throughout.
For `O=S(=O)(NCC1CC1)c1ccc(Nc2nccc(N3CCCc4cc(O)ccc43)n2)cc1`, the Potency in assay [1] is 0.146 µM (active); in assay [2] it was 0.206 µM (active).
For `C=C1C(=O)O[C@@H]2C[C@@]3(C)CCCC(=C)[C@]3(O)C[C@H]12` the same measures were 5.8 µM (active) and 2.59 µM (active).
For `CCOC(=O)C(CCc1ccccc1)NC1CSC(c2cccs2)CN(CC(=O)O)C1=O` (centres undefined) the same measures were 25.9 µM (active) and 6.51 µM (active).
